According to PubChem BioAssay AID463173 (ICCB-Longwood Screening Facility, Harvard Medical School, 2010):
The campaign covered roughly 52,000 compounds. About 1,700 (3.3%) were called active. No stated cut-off is given here; in the data, active means survival mostly below about 52% (no sharp cut-off); inactive means mostly above about 56%. Many of the other results were omitted from the sample, so actives are more common in it than they were.

The compounds below were run on Wild type (assay: growth inhibition of S. aureus wild type versus tarO mutant, primary screen, teichoic acid synthesis inhibitors, RN4220, OD600 (AID 463173)). Conditions: S. aureus RN4220 wild type/DeltatarO growth, OD600, 18 h, active compounds read low, screened at 18.75 µg/mL (by protocol).

| Structure (SMILES) | survival |
| --- | --- |
| CC(C)(CO)NC(=O)c1cc(-c2ccc(Cl)cc2Cl)on1 | 123% (inactive) |
| O=C(O)CN1C(=O)/C(=N\N2C(=O)CSC2=S)c2ccccc21 | 90% (inactive) |
| N=c1nc(N)nc2n1NC(c1ccc(F)cc1)=CS2 | 108% (inactive) |
| Cc1cccc(-c2nc(CN3CCCC(C(=O)NCCc4ccc(Cl)cc4)C3)c(C)o2)c1 (stereo not given) | 29% (inactive) |
| CCC(CC)N1CCN(S(=O)(=O)c2ccc(NC(C)=O)cc2)CC1 | 113% (inactive) |
| Cc1oc(-c2ccc(Cl)cc2)nc1CN1CCCC(C(=O)NCc2ccccc2)C1 (stereo not given) | 88% (inactive) |
| COc1ccc(-n2nc(-c3ccc(C)cc3)c3cnc4cc(F)c(F)cc4c32)cc1 | 85% (inactive) |
| O=C(CS(=O)(=O)c1cccc2nsnc12)Nc1cc(F)ccc1F | 97% (inactive) |
| Cc1c(Cl)cccc1NS(=O)(=O)c1ccc2[nH]cc(C(=O)NC3CCCC3)c(=O)c2c1 | 11% (active) |
| COC(=O)c1ccc([C@H]2Nc3ccc(S(=O)(=O)Nc4cccc(C)c4)cc3[C@H]3C=CC[C@H]32)cc1 | 68% (inactive) |
| CCOc1ccc2[nH]c(=O)c(-c3nc4cccc(C)n4c3NCc3ccco3)cc2c1 | 108% (inactive) |
| CC(C)CN(CCNC(=O)c1cn(C)c2ccc(S(=O)(=O)N3CCOCC3)cc2c1=O)CC(C)C | 82% (inactive) |
| CC1CCN(c2oc(-c3cccs3)nc2S(=O)(=O)c2ccccc2)CC1 | 24% (inactive) |
| CCCCN(C)CCCNC(=O)C1CCN(S(=O)(=O)CCC)CC1 | 77% (inactive) |
| CCn1c(=O)c2cc(C(=O)N(CCCOC(C)C)Cc3ccco3)sc2c2ccccc21 | 1% (active) |
| CC(=O)c1cccc(Nc2c3c(nc4nc(-c5cccs5)nn24)CCCC3)c1 | 76% (inactive) |
| CCc1ccccc1NC(=O)c1sc2nc3n(c(=O)c2c1C)CCC3 | 90% (inactive) |
| Cc1cc(C)n(-c2nc3cc(Cl)ccc3nc2Nc2ccc(C)c(F)c2)n1 | 86% (inactive) |
| COc1cc(Cn2c(=O)sc3ccccc32)ccc1OC(C)C | 41% (inactive) |
| CCOc1ccc(-c2cc3c(=O)n(CC(=O)Nc4cc(F)ccc4C)ccn3n2)cc1 | 68% (inactive) |

| Structure (SMILES) | survival |
| --- | --- |
| COc1ccc(OC)c(-c2cc(C(=O)NC(C)c3ccccc3)no2)c1 (stereo not given) | -12% (active) |
| Cc1cccc(N2CCN(C(=O)c3cnc4c(C)cccn4c3=O)CC2C)c1 (stereo not given) | 0% (active) |
| Cn1cc(CN(C(=O)Nc2ccc(Cl)c(Cl)c2)C2CCCCC2)c2ccccc21 | 60% (inactive) |
| COc1ccc(Nc2cc(C(=O)NCCCN(C)C3CCCCC3)c3ccccc3n2)cc1 | 99% (inactive) |
| CCOc1ccc(OCC)c(NS(=O)(=O)c2c(C(=O)N3CCC(C)CC3)c(C)n(C)c2C)c1 | 0% (active) |
| Cc1nc2c(C(=O)NCCc3ccccc3)cnn2c(C)c1Cc1c(F)cccc1Cl | 71% (inactive) |
| COC(=O)c1c(NC(=O)CCCOc2ccc(C(C)(C)C)cc2)sc2c1C(C(=O)OC)CC2 (stereo not given) | -2% (active) |
| Cc1ccc2nc(N3CCC(C(=O)N4CCN(c5cccc(C)c5C)CC4)CC3)[nH]c2c1 | 76% (inactive) |
| O=C1CC(c2nc3ccccc3n2CCCCOc2ccccc2)CN1c1ccccc1Cl (stereo not given) | 61% (inactive) |
| O=C1NC(NS(=O)(=O)c2ccccc2)(C(F)(F)F)C(=O)N1c1ccc(F)cc1 (stereo not given) | 76% (inactive) |
| Cc1ccc(NC(=O)N2CCN(C(=O)c3nsc4ccccc34)CC2)cc1C | -6% (active) |
| Cc1ccc(Cl)cc1-n1ncc2c(N3CCN(Cc4ccccc4)CC3)ncnc21 | 120% (inactive) |
| Cc1ccc(-c2nc(-c3cc4cccc(OCc5cccc(C)c5)c4oc3=O)no2)cc1 | 71% (inactive) |
| COc1ccc(Cl)cc1NC(=O)c1c(NCc2ccc(C)o2)sc2c1CCCCC2 | 80% (inactive) |
| CCCCCCC1CC=C(C(=O)O)CC1 (stereo not given) | 110% (inactive) |
| CCOC(=O)C1CCN(C(=O)c2cc3sc(C)cc3n2C)CC1 | 89% (inactive) |
| COc1ccccc1C(=O)Nc1ccc2nc(N3CCC(C)CC3)cc(C)c2c1 | 0% (active) |
| Cc1ccc(C(c2sc3nc(-c4ccco4)nn3c2O)N2CCOCC2)cc1 (stereo not given) | 77% (inactive) |
| Cn1ncc(Cl)c1C(=O)O | 95% (inactive) |
| Cc1cc(C)c(C#N)c(N2CCN(c3cccc(C)c3C)CC2)n1 | 109% (inactive) |

| Structure (SMILES) | survival |
| --- | --- |
| CCCn1c2ccccc2c2cnn(CC(=O)NC(C)CC)c(=O)c21 (stereo not given) | 64% (inactive) |
| CC(=O)N1c2c(cc(Br)cc2S(=O)(=O)NCc2ccccc2Cl)CC1C (stereo not given) | 73% (inactive) |
| Cc1ccc(Nc2ncnc3c2nc2n3CCCC2)c(Br)c1 | 111% (inactive) |
| COc1ccc(CCNC(=O)c2ccc3c(c2)nc2n3CCOC2)cc1OC | -4% (active) |
| CC(C)Cn1c(=O)c2ccccc2n2c(CCC(=O)NCc3ccc(Cl)cc3)nnc12 | 92% (inactive) |
| COc1ccc(CCNc2nc(-c3ccc(OC)c(OC)c3)cc(C(F)(F)F)n2)cc1OC | 0% (active) |
| COC(=O)c1cc2oc3ccccc3c2n1Cc1ccc(Cl)cc1 | 21% (inactive) |
| Cc1ccc(-n2nc(C(=O)N3CCCCC3C)c(=O)n(C)c2=O)cc1 (stereo not given) | 80% (inactive) |
| Cc1ccc(-c2cn3c(n2)sc2cc(C(=O)NCCC4=CCCCC4)ccc23)c(C)c1 | 100% (inactive) |
| CCOc1ccc(Cn2c(CNS(=O)(=O)c3ccc(CC)cc3)nc3cccnc32)cc1 | 69% (inactive) |
| CCOc1ccc(Cn2c(-c3ccc(OCC)c(OC)c3)nc3ccccc32)cc1OC | 94% (inactive) |
| Cc1ccc(Cn2c(CCNC(=O)C(C)C)nc3ccccc32)cc1 | 81% (inactive) |
| CSc1ccc(C(=O)Nc2ccc(-c3nc4ccccc4s3)c(O)c2)cc1 | 0% (active) |
| CCn1c(CNC(=O)c2ccc(OC)cc2)nnc1SCC(=O)Nc1cccc(C)c1 | 119% (inactive) |
| CCCCN(C)CC(O)Cn1cc(/C=C/C(=O)c2ccc(OC)c(OC)c2)c2ccccc21 (stereo not given) | 87% (inactive) |
| COc1ccc(OCCn2c(C3CC(=O)N(c4ccc(F)cc4)C3)nc3ccccc32)cc1 (stereo not given) | 84% (inactive) |
| COc1cc(Cl)c(C)cc1NC(=O)c1nn(C)c2c1CSc1ccccc1-2 | 85% (inactive) |
| COc1ccc(-c2cn3c(n2)sc2cc(C(=O)NCCCN4CCCCC4)ccc23)cc1 | 81% (inactive) |
| C=Cc1ccc(CN2C(=O)N(c3cccc(Cl)c3)S(=O)(=O)c3ccccc32)cc1 | 57% (inactive) |
| Cc1ccccc1CNC(=O)c1ccc2c(c1)c(C)c(C)n2C | 58% (inactive) |
